# Measured values taken from the supplement of paper PMC12669032.
# A number with no mark means an inactive call.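 Rule for the calls: active = AUC reduced over 20% with Padj below 0.05 in at least 2 of 3 replicates; inactive = otherwise.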
# Assays:
# Assay in all cases: growth AUC relative to DMSO control (median of replicates) (fraction); higher = more growth (less inhibition), active = hit call of the paper
# Conditions in all cases: 20 µM; 24 h
# Akkermansia muciniphila = tested on: Akkermansia muciniphila
# Outline: (§1)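 Gut bacterial monocultures in mGAM were treated with 20 µM compound (1% DMSO) and grown anaerobically at 37 °C in round-bottom 96-well plates from OD600 0.05. OD600 was read hourly for 24 h, with the minimum OD set to 0. Area under the growth curve was normalised to the plate median of solvent-only wells, or to row and column medians on the industrial chemical plate. Each value is the median of three biological replicates, each grown on a separate day.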
# Bacteroides caccae = tested on: Bacteroides caccae
# Outline: as §1
# Bacteroides clarus = tested on: Bacteroides clarus
# Outline: as §1
# Bacteroides dorei = tested on: Bacteroides dorei
# Outline: as §1
# Bacteroides stercoris = tested on: Bacteroides stercoris
# Outline: as §1
# [1] = tested on: Bacteroides thetaiotaomicron
# Outline: as §1
# Bacteroides uniformis = tested on: Bacteroides uniformis
# Outline: as §1
# [2] = tested on: Bifidobacterium longum subsp. longum
# Outline: as §1
# Clostridium difficile = tested on: Clostridium difficile
# Outline: as §1
# Collinsella aerofaciens = tested on: Collinsella aerofaciens
# Outline: as §1
Structure (SMILES),growth AUC (Akkermansia muciniphila),growth AUC (Bacteroides caccae),growth AUC (Bacteroides clarus),growth AUC (Bacteroides dorei),growth AUC (Bacteroides stercoris),growth AUC [1],growth AUC (Bacteroides uniformis),growth AUC [2],growth AUC (Clostridium difficile),growth AUC (Collinsella aerofaciens)
CC(C)OC(=O)N[C@H](C(=O)N[C@H](C)c1nc2ccc(F)cc2s1)C(C)C,1.17,0.963,0.997,0.934,0.982,1.01,0.93,1.06,0.942,0.964
CCc1ccc(O)cc1,0.993,0.884,1.01,0.95,1.24,0.989,1.01,1.01,0.957,0.919
CN(C)C(N)=O,1.05,0.949,0.998,0.982,1.05,0.99,0.971,0.973,1.03,0.977
COc1nc(C)nc(NC(=O)NS(=O)(=O)c2ccccc2OCCCl)n1,1.06,1.09,1.01,1.02,1.02,0.985,1.01,1,0.998,0.993
CC1COc2ccccc2N1C(=O)C(Cl)Cl (stereo not given),0.721,0.953,0.958,0.876,0.945,0.903,0.985,1.03,0.875,0.89
Cc1c(Br)c2ccc(F)cc2n1S(=O)(=O)c1ncn(S(=O)(=O)N(C)C)n1,0.998,1.05,1,1.01,0.997,1,0.993,1.05,1.07,1.07
COC(=O)C(C)Oc1cc(Cl)c(Cl)cc1Cl (stereo not given),0.978,0.982,1,1.04,1.22,0.982,0.978,1.03,1.03,0.982
CC(C)(C)C(=O)C(Oc1ccc(Cl)cc1)n1ccnc1 (stereo not given),1.07,0.971,0.987,0.98,1.04,0.944,0.984,1.01,0.962,0.94
CO/N=C(/C(=O)O)c1ccccc1CO/N=C(\C)c1cccc(C(F)(F)F)c1,1,0.913,0.954,0.981,1.15,0.795,0.889,0.927,0.974,0.936
CNC(=O)/C(=N/OC)c1ccccc1COc1cc(C)ccc1C,0.923,1,0.94,1.01,1.01,0.946,0.962,0.972,0.987,0.968
CCc1cccc(C)c1NC(C)C(=O)O (racemic),1.21,1.01,0.98,0.931,0.965,1.03,0.996,1.04,1.03,0.985
C=C1C[C@]23C[C@@]1(O)CC[C@H]2[C@@]12C=C[C@H](O)[C@@](C)(C(=O)O1)[C@H]2[C@@H]3C(=O)O,1.24,0.966,0.999,0.921,1.01,1.02,0.947,0.915,0.931,0.95
CON(C(=O)c1cc(C)oc1C)C1CCCCC1,0.96,1,1,1,1.04,0.972,0.997,1.03,0.972,1.03
CON=C(Cc1cccnc1)c1ccc(Cl)cc1Cl,1.06,0.889,0.971,0.938,1.28,0.91,0.921,0.998,1,0.945
CC(C)OC(=O)c1cc(C(=O)OC(C)C)cc([N+](=O)[O-])c1,0.939,0.977,0.987,0.974,0.933,0.933,0.924,0.932,0.992,0.947
NC(Cn1cncn1)C(=O)O (stereo not given),0.948,0.985,0.992,0.983,1.01,1,0.998,0.966,0.981,1.01
COC(=O)c1ccccc1S(=O)(=O)NC(=O)n1nc(OCC(C)O)n(C)c1=O (stereo not given),0.933,1,0.962,0.992,0.982,0.994,1.03,0.956,0.951,1.02
Cc1cc(C)c(C2=C(O)C3(CCCC3)OC2=O)c(C)c1,1.01,1.01,1.02,1.01,1.08,0.986,0.989,1.04,1.04,1.04
C=CCc1ccc(OC)c(OC)c1,1.02,1.04,0.998,1.06,1.01,1.03,1.04,1.11,0.984,1.03

Structure (SMILES),growth AUC (Akkermansia muciniphila),growth AUC (Bacteroides caccae),growth AUC (Bacteroides clarus),growth AUC (Bacteroides dorei),growth AUC (Bacteroides stercoris),growth AUC [1],growth AUC (Bacteroides uniformis),growth AUC [2],growth AUC (Clostridium difficile),growth AUC (Collinsella aerofaciens)
O=C(NCc1ncc(C(F)(F)F)cc1Cl)c1c(Cl)cccc1Cl,0.937,0.973,0.967,0.975,1.17,0.95,1.02,1.04,1,0.987
COC(=O)c1ccccc1S(=O)(=O)NC(=O)Nc1nc(OC(F)F)cc(OC(F)F)n1,0.91,1,0.971,0.997,0.988,0.965,1.02,1.03,0.993,0.992
CN(C(=O)NC(C)(C)c1ccccc1)c1ccccc1,0.911,1.04,0.999,0.988,0.824,1.01,1.03,0.916,1.04,0.969
CC(C)C1C2CCC1c1c(NC(=O)c3cn(C)nc3C(F)F)cccc12 (stereo not given),0.967,0.88,0.85,0.965,0.902,0.906,0.912,0.912,0.962,0.969
C=CCOC(Cn1ccnc1)c1ccc(Cl)cc1Cl (stereo not given),0.972,0.944,0.96,0.959,1.12,0.983,0.941,1.05,0.926,0.873
CS(=O)(=O)c1ccc(C(=O)O)c(N)c1,1.13,0.993,1.01,1.02,1.03,0.994,1.03,1,1.03,1.03
CCCN(CCOc1c(Cl)cc(Cl)cc1Cl)C(=O)NC=O,1.04,0.938,0.948,0.947,1.07,0.94,0.957,0.968,1.01,0.995
CCOC(N)=O,1.13,1.01,1.02,1.04,1.17,1.01,1.01,1.06,1.01,1.01
NC(=O)Cc1cccc2ccccc12,1.01,1,1.03,0.988,1.15,1.03,1.01,0.977,1.01,0.981
COC(=O)c1c(Cl)nn(C)c1S(=O)(=O)NC(=O)Nc1nc(OC)cc(OC)n1,0.984,1.04,1.07,1.02,1,0.991,1,1.06,1,1.02
CCCN(CCC)C(=O)SCC,0.884,1.02,0.97,1.01,0.942,0.998,0.959,0.97,1.03,0.992
CCc1cccc(C)c1NC(=O)CS(=O)(=O)[O-].[Na+],0.926,1.03,0.962,1.03,0.937,1.01,0.991,0.975,1.06,1.11
CCCOC(=O)NCCCN(C)C,0.994,1.01,1.03,1,0.98,1.02,1,1.02,0.987,0.975
CCC(C)c1cc([N+](=O)[O-])cc([N+](=O)[O-])c1OC(=O)OC(C)C (stereo not given),1.05,0.909,0.81,0.892,0.294 (active),0.875,0.881,0.959,0.945,0.915
O=C(O)C1(C(=O)Nc2ccc(Cl)cc2Cl)CC1,1.06,1.06,0.956,1.05,1.1,1.03,1.04,0.998,1.01,1.01
CCN(CC)C(=O)c1cccc(C)c1,1.03,0.985,1.03,1.05,1.05,0.975,0.998,1.02,0.982,0.952
COc1ccc(NC(=O)N(C)C)cc1Cl,0.982,0.975,1,1.01,0.891,0.995,1.02,1.11,0.995,0.94
CCSC(=O)COc1ccc(Cl)cc1C,0.952,0.977,0.982,0.905,0.997,0.751 (active),1.03,1.04,1.04,0.966
Nc1cc(Cl)nc(C(=O)O)c1Cl,1.11,1.01,1.04,0.971,1.15,1.03,1.02,1.06,0.952,0.997

Structure (SMILES),growth AUC (Akkermansia muciniphila),growth AUC (Bacteroides caccae),growth AUC (Bacteroides clarus),growth AUC (Bacteroides dorei),growth AUC (Bacteroides stercoris),growth AUC [1],growth AUC (Bacteroides uniformis),growth AUC [2],growth AUC (Clostridium difficile),growth AUC (Collinsella aerofaciens)
CCC([O-])=C1C(=O)CC(C(=O)[O-])CC1=O.[Ca+2] (stereo not given),0.965,1,0.998,0.996,1.1,0.958,1.01,1.03,1,0.995
Nc1nc2ccccc2[nH]1,1.06,0.96,1.01,0.911,1.01,1.02,0.94,1.03,0.973,0.943
CCOC(=O)Cn1c(=O)sc2cccc(Cl)c21,0.779,0.987,0.979,0.97,1,0.999,0.957,1.04,0.997,0.936
CC1CN(C2CCCCCCCCCCC2)CC(C)O1 (mixture of isomers),0.892,1.01,0.967,1.06,0.84,0.985,1.08,0.985,0.961,0.915
ClC=C(c1ccc(Cl)cc1)c1ccc(Cl)cc1,1.05,0.896,0.959,0.914,0.945,0.975,0.996,1,0.977,0.893
CCCCCCCCSCCO,1.06,0.954,0.967,1.02,0.918,0.975,1,1.04,0.983,0.949
O=C(O)CCCc1c[nH]c2ccccc12,1.13,1.01,1.01,0.776,0.994,0.971,0.979,1.01,1.01,0.954
CC(C)NS(=O)(=O)NC(=O)c1cc(-n2c(=O)cc(C(F)(F)F)[nH]c2=O)c(F)cc1Cl,1.11,1.04,1.01,1.01,0.984,0.991,1.02,0.993,1.02,0.994
CCCCCCCCc1c(CC)nc2ncnn2c1N,1.05,1.03,0.991,0.989,0.953,0.97,0.973,0.995,0.972,0.926
CN(C)C(=O)NC1CCCCCCC1,0.984,1.01,1.01,0.996,1.09,0.99,0.972,1.01,1.03,1.01
S=C([S-])NCCNC(=S)[S-].[Zn+2],1.16,1.05,0.989,0.999,0.983,0.978,1.03,0.995,0.972,0.992
C#CCOC(=O)[C@@H](C)Oc1ccc(Oc2ncc(Cl)cc2F)cc1,0.914,0.998,0.985,1.02,1.05,0.975,0.942,1.04,0.99,0.964
Cc1nn(C)c(OCC(=O)c2ccccc2)c1C(=O)c1ccc(Cl)cc1Cl,1.04,0.955,0.978,0.987,1.17,0.933,0.852,0.992,0.947,1.01
CCCCCCCCOC(=O)COc1cc(Cl)c(Cl)cc1Cl,1.05,0.98,1,0.968,1.11,1.01,0.982,0.97,1.02,0.94
CCOC(=O)c1cnn(C)c1S(=O)(=O)NC(=O)Nc1nc(OC)cc(OC)n1,1.08,0.999,1.02,1,1.15,0.966,1.03,1.06,0.982,1
O=[N+]([O-])c1ccc(Oc2c(Cl)cc(Cl)cc2Cl)cc1,0.832,1.02,0.907,1.01,1.07,0.971,0.914,0.985,1.02,0.935
CC(C)N(C(=O)CS(=O)(=O)[O-])c1ccc(F)cc1.[Na+],0.977,1.02,0.979,0.984,0.966,0.948,1.04,0.944,1.05,0.957
CCCCCC(C)OC(=O)COc1ccc(Cl)c2cccnc12 (stereo not given),1.01,0.887,0.956,0.945,1.03,0.889,0.915,0.953,0.934,0.853
FC(F)(F)c1cccc(C(c2ccccc2)(c2ccccc2)n2cncn2)c1,0.852,0.02 (active),0.93,0.92,0.892,0.869,0.877,0.948,1.04,0.924
